Results filed as inconclusive are left out. Activity calls are given as the source filed them. The call rests on the fitted dose curve; in most records, active means well fitted cell-killing curve with a large enough effect; inconclusive means small, poorly fitted or top-dose-only effect; inactive means flat fitted curve, though single readings scatter. Bridge positions count the residues as written; N and C are the ends. Square brackets hold non-standard residues; d marks the D form. Side chains are listed from the residue outwards. Peptide text beside a SMILES is read from it. * marks the point of attachment. Phg(4-OMe) = COc1ccc([C@H](N)C(=O)O)cc1; d(aIle) = CC[C@H](C)[C@@H](N)C(=O)O; d(aThr) = C[C@@H](O)[C@@H](N)C(=O)O; NMeF = CN[C@@H](Cc1ccccc1)C(=O)O; Isobutyryl = CC(C)C(=O)*
assay: HEK-293 Cancer Cell Toxicity qHTS against the NCATS CANVASS Library (AID 1347355); settings: HEK-293 viability, CellTiter-Glo luminescence, 72 h; series mostly up to 46.1 µM; further: nearly all actives have a fitted effect of over 65% in size
Method in brief: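 qHTS cytotoxicity: compounds tested in 11 concentrations on 1000 seeded cells per well over 72 h; bortezomib served as control; signal from CellTiter-Glo luminescence.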
On the % scale 0 is the no-effect control and ±100 the full control effect; potency means the concentration at half of the fitted maximal effect.

SMILES | Potency | activity change, negative = cytotoxicity
O=C1CC2OCC=C3CN4C5CC3C2[C@@H]2N1c1ccccc1[C@]52C[C@@H]4C1=C[C@H]2C3CC4N(CC[C@@]45c4ccccc4N(C1=O)[C@@H]25)C/C3=C/CO (some centres undefined) | 16.6 µM (active) | –
CCC(=O)CCCCC[C@@H]1NC(=O)[C@H]2CCCCN2C(=O)[C@H](C(C)C)NC(=O)[C@H](Cc2cn(OC)c3ccccc23)NC1=O | 5.26 µM (active) | –
C/C(=C\[C@H](C)C(=O)CCCC1CC(=O)NC(=O)C1)[C@@H]1OC(=O)/C=C/CC/C=C/[C@H](O)[C@@H](O)[C@@H]1C | 0.662 µM (active) | –
C/C=C(/C)c1c(Cl)c(O)c(C)c2c1Oc1c(Cl)c(O)c(Cl)c(C)c1C(=O)O2 | inactive | –
C=C[C@@]1(C)CC[C@@H]([C@H](C)C(=O)/C=C/C(C)(C)O)O1 | 26.4 µM (active) | –
C=C1CC[C@@H](O[C@H]2C[C@@](O)([C@H](C)NC(=O)c3[nH]c(C)c(Cl)c3Cl)[C@H](O)[C@@H](C)O2)[C@@H]2C=C[C@H](C)C(/C(O)=C3/C(=O)[C@H](C(C)C)N([C@@H]4O[C@H](C)[C@H](OC(N)=O)[C@H](OC(C)=O)[C@@H]4OC)C3=O)[C@@H]12 (some centres undefined) | inactive | –
COc1ccc([C@@H]2CC(=O)c3c(cc(O)c(C/C=C(\C)CCC=C(C)C)c3O)O2)cc1 | – | -14.6% [at 9.19 µM] (inactive)
CC[C@H](C)[C@H]1NC(=O)[C@@H](NC(=O)C(C)C)[C@@H](C)OC(=O)[C@H](COC(=O)CNC(C)=O)NC(=O)[C@@H]([C@@H](C)O)NC(=O)[C@H](Cc2ccccc2)N(C)C(=O)[C@H](c2ccc(OC)cc2)NC1=O (Isobutyryl-T[d(aIle)][Phg(4-OMe)][NMeF][d(aThr)]S([Gly-Ac]); ester 1-C) | inactive | –
C[n+]1cc2cc(C(N)=O)[nH]c3c(=N)c(Cl)c(N)c1c23 | inactive | –
CC(=O)Oc1cc2c(c(OC(C)=O)c1C1CCc3cc(Cl)c(Cl)n31)C(=O)n1c-2cc(Cl)c1Cl (centres undefined) | 16.6 µM (active) | –
COc1ccc2[nH]c3c(c2c1)CCN1C[C@H]2C[C@@H](OC(=O)c4cc(OC)c(OC)c(OC)c4)[C@H](OC)[C@@H](OC)[C@H]2C[C@H]31 | 20.9 µM (active) | –
CC(C)=CC[C@H]1C[C@@]2(CC=C(C)C)C(=O)[C@](CC=C(C)C)(C(=O)C(C(=O)c3ccccc3)=C2O)C1(C)C | 23.5 µM (active) | –
C[C@]12CC[C@]3(C1)[C@H](CC2=O)C[C@@H](OC(=O)c1ccccc1)[C@H]1[C@](C)(C(=O)O)CCC[C@@]13C | 13.2 µM (active) | –
C=C[C@](Cl)(CBr)CCC=C(C)C | inactive | –
C=C1CC[C@@H](Br)C(C)(C)[C@]12CC=C(C)C(=O)C2 | inactive | –
C[C@H]1C=C[C@H]2CCCC[C@@H]2[C@H]1C(=O)[C@H]1CC2=C(C(=O)O)CCN2C1=O | inactive | –
C/C(=C\[C@H](C)C(=O)/C=C/CC1CC(=O)NC(=O)C1)[C@@H]1OC(=O)/C=C/CC/C=C/C[C@@H](O)[C@@H]1C | 3.72 µM (active) | –
C/C=C1/CN2C3CC1C1C=CC(=O)N4c5ccccc5[C@@]3(C[C@@H]2C2=C[C@H]3C5CC6N(CC[C@@]67c6ccccc6N(C2=O)[C@@H]37)C/C5=C/C)[C@H]14 (some centres undefined) | 9.35 µM (active) | –
Oc1ccc(C2Oc3cc(O)c4c(c3[C@@H]2c2cc(O)cc(O)c2)[C@H]2C(c3ccc(O)cc3)c3c(O)cc5c(c3[C@H]2C4c2ccc(O)cc2)[C@H](c2cc(O)cc(O)c2)C(c2ccc(O)cc2)O5)cc1 (some centres undefined) | inactive | –
COc1cc(O)c(C(=O)[C@@H]2[C@H](CC=C(C)C)C(C)=CC[C@H]2c2ccccc2)c(O)c1 | 20.9 µM (active) | –
C=C(C)CC[C@H](Cc1c(O)cc(O)c2c1O[C@H](c1ccc(O)cc1)CC2=O)C(=C)C | inactive | –
COc1cc(/C=C/C(=O)OC[C@@H](Cc2ccc(O)c(OC)c2)[C@@H](COC(=O)/C=C/c2ccc(O)c(OC)c2)Cc2ccc(O)c(OC)c2)ccc1O | 11.8 µM (active) | –
C=CC(CCCCC)C1C(=O)NC(=O)C1C(=O)C1C2C(C)CC(C(=O)O)CC2CC1(O)C(=O)/C=C/C (centres undefined) | inactive | –
C[C@]12CCC[C@](C)(C(=O)O)[C@@H]1CC[C@@]1(C)c3cocc3CC[C@H]21 | inactive | –
COc1c(O)cc2c(c1O)C(=O)c1c(coc1C)C2=O | inactive | –
CC(C)C[C@@H]1c2c(O)c(C=O)c(O)c(C=O)c2O[C@]2(C)C=C[C@@H](C(C)C)C[C@H]12 | inactive | –
COc1cc2c(c(O)c1O)C(=O)c1c(coc1C)C2=O | 9.35 µM (active) | –
CO[C@H]1[C@@H](OC(=O)/C(C)=C\[C@@H]2O[C@@H]2[C@H]2O[C@H]2C)[C@H](O)[C@H](OCC23C[C@@H]4[C@H](C)CC[C@H]4C4(C=O)CC2C=C(C(C)C)C34C(=O)O)O[C@@H]1C (some centres undefined) | inactive | –
CC[C@H]1[C@H](C)[C@H](c2cc(OC)c(OC)cc2OC)[C@@H](C)[C@H](c2cc(OC)c(OC)cc2OC)[C@@]12C=C(OC)C(=O)C=C2OC | 18.7 µM (active) | –
